Source: PubChem BioAssay
Hits are enriched below; roughly 22% of the tested compounds scored in any of these assays.
CHX counter: counter-screen hit for Shiga toxin inhibitors, cycloheximide | 12% of 300,000 active | cell reporter, cycloheximide protein synthesis inhibition counterscreen | AID 2314 | max response, %; in the data active = max response mostly above about 13%, no sharp cut-off; inactive = mostly below about 14%; also: read at 38.3 µM for the half of the compounds with a filed dose
LmPK inhibitor: blocks Leishmania mexicana pyruvate kinase activity. Q27686. 0.37% of 290,000 active. purified LmPK, Kinase-Glo ATP luminescence, 1 h. Potency, µM (highest dose often 57.5 µM), hits mostly inhibitors
Target sequence (Q27686 whole entry, looked up): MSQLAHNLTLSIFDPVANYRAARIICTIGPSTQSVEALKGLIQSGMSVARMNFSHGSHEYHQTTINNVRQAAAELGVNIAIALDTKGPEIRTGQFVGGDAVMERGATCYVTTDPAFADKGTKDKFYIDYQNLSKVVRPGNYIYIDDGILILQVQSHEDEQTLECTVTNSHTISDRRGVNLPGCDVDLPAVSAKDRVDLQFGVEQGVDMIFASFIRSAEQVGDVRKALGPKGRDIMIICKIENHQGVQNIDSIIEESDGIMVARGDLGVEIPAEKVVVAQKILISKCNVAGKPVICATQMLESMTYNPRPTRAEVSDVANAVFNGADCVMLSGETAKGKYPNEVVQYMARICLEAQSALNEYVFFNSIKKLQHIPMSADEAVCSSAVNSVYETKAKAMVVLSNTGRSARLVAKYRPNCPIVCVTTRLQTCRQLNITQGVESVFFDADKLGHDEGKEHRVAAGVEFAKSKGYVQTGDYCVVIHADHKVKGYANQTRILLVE
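Kinase-Glo luminescence read after 1 h RT reaction of 0.1 nM LmPK with 0.5 mM PEP and 0.1 mM ADP. Activity scaled between uninhibited and enzyme-free controls.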
Pf growth 48h: inhibits P. falciparum growth in the first generation, 48 h | AID 504832 | P. falciparum luciferase growth in erythrocytes, 48 h | Potency, µM (highest dose often 28.7 µM), actives largely listed as inhibitors | 5.9% of 310,000 active
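Read-out is firefly luciferase luminescence from an integrated reporter in P. falciparum, so falling signal marks reduced parasite growth. Infected erythrocytes were at 2% hematocrit and 0.1% parasitemia (final) in Albumax-supplemented RPMI 1640.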
Shiga inhibitor: Shiga toxin inhibition. AID 2315. Vero cells, Shiga toxin protein synthesis inhibition reporter. 9.2% of 290,000 active. inhibition, % at 38.7 µM; in the data active = inhibition mostly above about 28%, no sharp cut-off; inactive = mostly below about 43%
Pf growth 96h: inhibits malaria parasite growth, 96 h; P. falciparum luciferase reporter growth, 96 h; Potency, µM (doses to about 28.7 µM), most hits filed as inhibitors; 6.9% of 320,000 active
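Compounds incubated with erythrocytes infected by luciferase-expressing P. falciparum (2% hematocrit, 0.05% parasitemia final) for 96 hours, 37 C in 5% CO2. Growth inhibition scored as decreased luciferase luminescence.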
A number is an active result; 0 = inactive; ? = inconclusive; - = not tested or not shown; [ ] = another dose, or the depositor's remark. Unless noted, calls follow the shape of the dose curve; as a rule, active = well fitted inhibition curve with a large enough effect; inconclusive = small, poorly fitted or top-dose-only effect, or another doubt; inactive = no such curve, though single readings can be large or run the other way.

SMILES	CHX counter	LmPK inhibitor	Pf growth 48h	Shiga inhibitor	Pf growth 96h
CC(C(=O)NCc1ccccc1)N1CCN(c2ccc(F)cc2)CC1 (stereo not drawn)	0	0	0	0	0
CCCN(CC1CC1)CC(O)c1ccccc1 (stereo not drawn)	0	0	14.7µM	0	13.1µM
CC(=O)NCCc1ccc(S(=O)(=O)Nc2cccnc2)cc1	0	0	0	0	0
O=C(c1cc(COc2c(F)cccc2F)on1)N1CCC(c2ccccc2Cl)C1 (stereo not drawn)	51	0	0	82	0
Cc1ccc(-c2cn(-c3ccc(SC(F)F)cc3)c3[n+]2CCC3)cc1	0	0	0.37µM	0	?
O=C1N/C(=C/c2ccc(N3CCCC3)cc2)C(=O)N1c1ccccc1	17	0	0	49	?
COc1ccccc1CC(=O)Nc1ccc(C(=O)N2CCCCC2)cc1	0	0	0	0	0
COC(=O)c1ccc2c(=O)n(CCN3CCOCC3)c(SCC(=O)NCc3ccccc3)nc2c1	0	0	?	0	?
COc1ccc2[nH]cc(C(=O)CN3CCCCC3)c2c1	27	0	0	0	?
CN(C)S(=O)(=O)c1cccc(NC(=O)c2cc([N+](=O)[O-])ccc2N2CCCCC2)c1	-	-	13.1µM	-	?
COC(=O)c1c(NC(=O)c2cccc(S(=O)(=O)N3CCN(C)CC3)c2)sc(C)c1C	-	-	?	-	12µM
COc1ccccc1C(CNc1ncccc1[N+](=O)[O-])N(C)C (stereo not drawn)	0	0	0	0	0
CCOC(=O)c1ccc(-n2ccnc2)c(NC(=O)c2ccc(C(C)(C)C)cc2)c1	0	0	13µM	0	15µM
CC(C)NC(=O)NC1C2CC3CC(C2)CC1C3 (stereo not drawn)	0	0	?	0	10µM
Cc1nc(-c2ccc(C(=O)Nc3cccc(F)c3)cc2)cs1	17	0	0	18	0
COCc1cc(=O)[nH]c(N2CCN(c3ccccc3OC)CC2)n1	0	0	0	0	8.3µM
CC1CCN(c2ccc3nnc(CCC(=O)N4CCN(c5ccc(F)cc5)CC4)n3n2)CC1	0	0	5.2µM	0	0
Cc1onc(-c2ccccc2Cl)c1C(=O)Nc1ccccc1	0	0	0	0	0
CCOc1ccc(S(=O)(=O)n2cc(-c3ccc(F)cc3)c(N)n2)cc1	0	0	-	0	9.3µM
O=C(CN1C(=O)C2CC=CCC2C1=O)Nc1ccc(S(=O)(=O)Nc2nccs2)cc1 (stereo not drawn)	0	0	0	0	0
Fc1cccc(F)c1/C=C/c1ccc2ccccc2n1	24.1	8.91µM	0	53.6	0
COc1cccc(-c2ccc(NC(=O)C3CCCN(Cc4ccc(CO)o4)C3)cc2)c1 (stereo not drawn)	0	0	?	0	?
NC(=O)CSc1nnc(-c2ccc([N+](=O)[O-])cc2)o1	19	0	0	0	0
CCOC(=O)C1(c2ccccc2)CCN(CC(=O)Nc2ccc(C)cc2)CC1	0	0	0	0	?
Cc1ccc(-c2cc(-c3ccccc3)nc(Cl)n2)cc1	46.2	0	0	127.9	0
SMILES	CHX counter	LmPK inhibitor	Pf growth 48h	Shiga inhibitor	Pf growth 96h
COc1ccc(C(=O)C2CCCN(C(=O)c3ccc(F)cc3)C2)cc1OC (stereo not drawn)	0	0	0	0	0
CCC(=O)NC(=S)Nc1ccc(-c2nc3ccc(C)cc3s2)cc1	39.9	0	0	91.5	11.7µM
CN(C)CC(C)(C)CNS(=O)(=O)CC12CCC(CC1=O)C2(C)C (stereo not drawn)	0	0	0	0	-
COc1cc(OC)c2c(c1)OC1Cc3cc(OC)c(OC)cc3C2O1 (stereo not drawn)	-	0[11.5 µM]	-	-	-
C=C1CCN(C(C(=O)OC)C(C)C)S(=O)(=O)c2ccccc21 (stereo not drawn)	0	0	0	0	0
Cc1ccc2nc(-c3ccc(NC(=S)NC(=O)C(C)C)cc3)sc2c1	52.5	0	0	83.7	-
COc1ccc(NC(=O)CN(C)C2CCCCC2)c([N+](=O)[O-])c1	0	0	0	0	0
COc1ccc(N2CCN(c3ccnc4cc(Cl)ccc34)CC2)cc1	0	0	?	0	7.4µM
O=C(O)c1ccc2c(c1)C(=O)N(c1cccc3ccccc13)C2=O	0	0	0	0	0
CCCCN1CC(O)=C(c2nc3ccccc3s2)C1=N	25.4	0	0	0	-
C=CCn1c(SCc2ccc(C#N)cc2)nnc1-c1ccc(C)cc1	0	0	?	0	12µM
CCOC(=O)Nc1ccc(S(=O)(=O)N2CCOCC2)cc1	0	0	0	0	0
CCCNS(=O)(=O)c1ccc(NC(=O)c2cccnc2)cc1	0	0	-	0	0
CCC(=O)Nc1ccc2c(c1)OCCO2	0	0	?	0	0
CC(C)CN1C(=O)C(=O)N(CC(=O)c2ccc3c(c2)CCCC3)C1=O	-	-	0	-	0
COc1ccc(CNc2nc3ccccc3n2CCN2CCOCC2)cc1	0	0	?	0	?
S=C(NCc1cccnc1)NCc1cccnc1	0	0	0	0	10.4µM
CCN1CCN(S(=O)(=O)c2ccc(Cl)c(C(=O)N(C)C(c3ccccc3)c3ccccc3)c2)CC1	-	-	9.28µM	-	13.1µM
O=C(OCc1ccccc1F)c1cnc(Cl)c(Cl)c1	0	0	0	0	0
CCCCN(CC(=O)NCc1ccc(F)cc1)C(=O)c1ccco1	0	0	0	0	0
CCc1nnc(NC(=O)CCC(=O)N2CCC(Cc3ccccc3)CC2)s1	0	0	0	0	10.4µM
Cc1cc(C)c(-c2csc(NC(=O)C3=COCCO3)n2)cc1C	-	-	0	-	0
Cc1ccc(S(=O)(=O)NC(CC(C)C)C(=O)N2CCN(C/C=C/c3ccccc3)CC2)cc1 (stereo not drawn)	-	-	8.28µM	-	?
COc1ccc(C[C@H]2CN3C(=NC[C@H]3Cc3ccccc3)N2CCNC(=O)c2ccc(C)c(Br)c2)cc1	0	0	5.22µM	0	1.65µM
Cc1cc2cc(C(c3nnnn3C3CCCC3)N(Cc3cccnc3)Cc3ccco3)c(=O)[nH]c2cc1C (stereo not drawn)	0	0	-	0	2.3µM
SMILES	CHX counter	LmPK inhibitor	Pf growth 48h	Shiga inhibitor	Pf growth 96h
CCN1CCCC1CN=Cc1c(O)n(-c2ccccc2)c(=O)c2ccccc12 (stereo not drawn)	0	0	3.7µM	0	0[5.75 µM]
CC(NC(=O)NC(=O)c1ccc(Cl)cc1Cl)C1CC1 (stereo not drawn)	39	0	0	167	0
O=C1OC(c2ccccc2)=N/C1=C\C=C\c1ccccc1[N+](=O)[O-]	0	0	0	0	0.47µM
Cc1ccc(NC(=O)C/C(N)=N/OC(=O)Nc2cccc(C)c2)cc1	-	-	0	-	0
COc1ccc(CC(=O)Nc2nn(C)c3nc4c(C)cccc4cc23)cc1	0	0	0	0	0
Cn1c(=O)n(CCOc2ccccc2Cl)c2ccccc21	49.6	0	?	79.0	0
CC1(C)CC(=O)C(/C=N/n2cnc3ccccc3c2=O)=C(O)C1	13.7	0	0	0	?
